Bioassay records: PubChem BioAssay, National Center for Advancing Translational Sciences (NCATS)
HEK cytotox = Cytotoxic Profiling in HEK 293 Cell Line of Diverse Libraries Using Quantitative High-Throughput Screening; HEK 293 viability, ATP luminescence (CellTiter-Glo), 48-72 h; Potency, µM (series often up to 115 µM), most hits filed as inhibitors; 94,000 tested, 6.6% active; AID 1345083, 2018; note: nearly all actives have a fitted effect of over 60% in size
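ATP-coupled CellTiter-Glo luminescence served as viability read-out, recorded 10 min after reagent addition at room temperature. HEK 293 cells, 250 cells/well, had been incubated with pintool-transferred compound for 48 or 72 hr at 37 degree Celsius.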
hNpr1 antagonist = Natriuretic polypeptide receptor (hNpr1) antagonism - Primary qHTS; 76,000 tested, 1.6% active; AID 1347048, 2019; Potency, µM (top dose mostly 46.3 µM), usual class: inhibitors; HEK293 hNpr1 GloSensor cGMP, ANP-stimulated luminescence; calls by dose curve; note: nearly all actives have a fitted effect of over 60% in size
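Compound pre-incubated 30 min at room temperature on GloSensor-loaded HEK293 cells stably carrying hNpr1 and the pGS-40F cGMP biosensor. Stimulation uses hNppA at 0.1 nM final; luminescence is taken at baseline and 20 min post-agonist.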
FLuc inh = Firefly luciferase inhibition profiling of diverse chemical library using quantitative high-throughput screening; AID 1347043, 2019; Potency, µM (series often up to 115 µM), actives largely listed as inhibitors; 76,000 tested, 2.5% active; purified P. pyralis luciferase, luminescence, biochemical; Luciferin 4-monooxygenase (Photinus pyralis), P08659; note: nearly all actives have a fitted effect of over 65% in size
Target sequence (P08659 whole entry, looked up): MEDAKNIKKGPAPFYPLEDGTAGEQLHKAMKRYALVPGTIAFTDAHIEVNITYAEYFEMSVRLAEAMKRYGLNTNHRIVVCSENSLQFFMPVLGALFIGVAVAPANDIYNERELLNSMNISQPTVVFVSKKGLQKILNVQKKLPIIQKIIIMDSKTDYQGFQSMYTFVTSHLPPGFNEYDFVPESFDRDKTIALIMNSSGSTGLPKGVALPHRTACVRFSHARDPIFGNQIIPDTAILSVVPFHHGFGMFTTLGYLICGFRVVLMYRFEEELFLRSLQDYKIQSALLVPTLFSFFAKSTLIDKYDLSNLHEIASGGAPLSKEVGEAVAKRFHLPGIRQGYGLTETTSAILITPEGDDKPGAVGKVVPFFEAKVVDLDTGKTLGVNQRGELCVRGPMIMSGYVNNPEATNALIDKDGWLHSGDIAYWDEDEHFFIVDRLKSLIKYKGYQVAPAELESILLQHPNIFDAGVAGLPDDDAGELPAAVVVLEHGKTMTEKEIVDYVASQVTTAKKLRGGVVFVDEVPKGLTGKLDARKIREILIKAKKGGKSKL
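Cell-free enzyme assay, 10nM P. pyralis luciferase, luciferin and ATP each at 10uM. Inhibition profiled over a 6-point titration, read as luminescence.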
NIH3T3 tox = Cytotoxic Profiling in NIH 3T3 Cell Line of Diverse Libraries Using Quantitative High-Throughput Screening | NIH 3T3 viability, CellTiter-Glo ATP luminescence, 48-72 h | Potency, µM (top dose mostly 96.7 µM), actives largely listed as inhibitors | 94,000 tested, 4.3% active; note: nearly all actives have a fitted effect of over 55% in size
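ATP-dependent luminescence (CellTiter-Glo) served as the viability signal for NIH 3T3 cells treated with compound for 48 or 72 hr at 37 °C.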
Hits are given with their value; 0 = inactive; ? = inconclusive; - = no result given; ! = a repeat was not active. This is a sample that favours compounds with a hit; in the whole collection about 11% have one here. Unless noted, calls come from the whole dose curve; as a rule, active = well fitted curve in the direction sought with a large enough effect; inconclusive = small, poorly fitted or top-dose-only effect, or another doubt; inactive = no such curve, though single readings can be large; an effect the other way counts as inactive or inconclusive.

SMILES	HEK cytotox	hNpr1 antagonist	FLuc inh	NIH3T3 tox
Cn1cccc1C(=O)N1C[C@@H](COCC2CC2)[C@H](c2ccccn2)C1	?	0	0	0
CN1C[C@@H](NC(=O)c2ccccc2)C[C@H]1c1nc(-c2ccc3c(c2)OCO3)no1	79.4µM	0	0	?
COc1ccc(-c2cc(C[C@H]3CNCC[C@H]3CC(=O)N3CCN(C)CC3)no2)cc1	0	0	0	?
O=C(c1ccc(Oc2ccccc2)cc1)N1CCOCC12CCN(Cc1ccccc1)CC2	?	0	0	?
O=C1CCN(C(=O)C2CCCCC2)CCCC(c2nc(-c3cccnc3)no2)CCN1 (stereo not given)	0	0	0	0
Cn1ccc(NC(=O)C2(C)CCCc3cnc(NCc4ccccc4)nc32)n1 (stereo not given)	?	0	0	45µM
O=C(N1CCC[C@H]1c1nc(-c2ccccc2Cl)no1)C1(c2ccccc2)CC1	?	0	22.4µM	?
CNC(=O)CCn1ncc2cc(OC3CCc4cccc(-c5cccnc5)c43)ccc21 (stereo not given)	100µM	0	0	?
Cc1noc(C)c1CN1CCc2nc(C(=O)NCc3ccccc3)oc2CC1	?	0	0	0
Cc1nn(-c2ccccc2)c2c1C(C1CC1)N(CC1CN(C(=O)C3CC3)C1)C2=O (stereo not given)	?	-	-	10µM
Cc1nc(CN2C[C@H](C(=O)N3CCN(CCO)CC3)C[C@@H]2c2ccc(F)cc2)cs1	0	-	0	?
O=C1COc2ccc(-c3cn[nH]c3)nc2CN1Cc1ccc(C(F)(F)F)cc1	?	0	0	10µM
Cc1ccc(-c2cn3cc(C(=O)NCC4CCCCC4)nc3s2)cc1	0	-	-	0
CC(C)Cc1noc(-c2ccc(N3CCCC(C(C)(C)O)C3)nc2)n1 (stereo not given)	?	0	0	?
O=C(C1CCN([S+](=O)([O-])c2ccccc2)C1)N1CCC(c2nc3ncccc3[nH]2)CC1 (stereo not given)	0	-	-	0
COc1ccc(C(=O)N2CC(=O)N(Cc3c(OC)cccc3OC)CC(O)C2)cc1 (stereo not given)	0	-	-	?
Cc1ccc(C(=O)N[C@H]2C[C@@H](c3nc(-c4ccc5c(c4)OCO5)no3)N(C)C2)cc1	?	0	0	79.4µM
O=C(CN1C(=O)C(c2ccccc2)=NC12CCCCC2)NCc1ccccc1	44.7µM	0	0	?
Cn1ccnc1C(=O)N1CCC(N2C(=O)C3(CCCCC3)C2c2ccccc2)CC1 (stereo not given)	0	-	-	0
CSc1ncc(CN2CCOC(Cc3cccc(C(F)(F)F)c3)C2)cn1 (stereo not given)	22µM	0	0	28µM
O=C(CC1CCCN(c2cnn(CC3CC3)c(=O)c2)C1)NCc1ccccc1 (stereo not given)	?	0	0	35µM
COc1ccc(F)cc1-c1cccc(C(=O)NCCNC(=O)c2ccccc2F)c1	40µM	-	-	?
O=C(c1ccc2oc(-c3ccnc(Cl)c3)nc2c1)N1CCOCC1	?	-	-	35.5µM
O=C1[C@@H]2C[C@@H](CN2Cc2ccccn2)Oc2ccccc2N1Cc1ccccc1	?	?	0	?
CCCN(C)c1nccnc1OC1CCN(C(=O)c2ccc(F)cc2)C1 (stereo not given)	?	0	35µM	0
SMILES	HEK cytotox	hNpr1 antagonist	FLuc inh	NIH3T3 tox
O=C(NCCN1C(=O)C2(CCCCC2)C1c1ccccc1)C1CC=CC1 (stereo not given)	?	-	-	0
COc1ccc(C(=O)N2CCC(n3cc(-c4nc(-c5ccccc5)no4)nn3)C2)cc1F (stereo not given)	?	?	?	0
Cn1ccc2ccc(-c3nc(C4CCOC4)no3)cc21 (stereo not given)	0	0	35µM	?
Cc1cccc(-c2nc3cc(C(=O)NCc4ccc(Cl)cc4)ccc3o2)n1	?	-	-	0
Cn1cc(CN2CCOC[C@H]2c2ncc(-c3ccc(F)cc3F)[nH]2)c2ccccc21	50µM	0	0	50µM
COc1ccccc1CNC(=O)C1CCN(c2cnc3nccnc3c2)CC1	0	0	0	0
CC(C)NC(=O)Cn1nc2c(cc1=O)CCCCC2	0	0	0	0
Cc1noc2c(N3CC(O)C3)cc(-c3ccsc3)nc12	0	0	0	?
C#CCNC(=O)[C@@H]1Cc2cn(CC#CC)c3cccc(c23)[C@H](CC(C)C)N1	?	0	0	?
FC(F)(F)c1ccc(N2C3CCC2CN(Cc2cccc(-c4cccs4)c2)C3)cc1	0	-	-	?
O=C(NCc1cccs1)c1nc2sccn2c1-c1ccncc1	89µM	-	-	?
CN1CCN(C(=O)c2ccc3nc(-c4cccnc4)oc3c2)CC1	0	-	-	0
CN(Cc1ccc(-c2ccccc2)cc1)Cc1ccnn1C	25.1µM	20µM	?	?
CC1=Nc2cc(C(=O)NC(C)c3ccc4c(c3)OCCO4)ccc2Sc2ccc(Cl)cc21 (stereo not given)	?	0	0	0
CCCN(C)c1nccnc1OC1CCN(C(=O)C2CC2)C1 (stereo not given)	0	0	40µM	?
Cc1ccc(C)c(S(=O)(=O)N2CCCC(Cn3c(C)nc4cccnc43)C2)c1 (stereo not given)	39.8µM	?	0	25.1µM
O=C(Cn1nc2c(cc1=O)CCCCC2)NCCn1ccc2c(Cl)cccc21	79.4µM	0	0	?
O=c1c2nc(-c3cccc(O)c3)ccc2ncn1C1CC1	0	0	?	63µM
O=C(C1CC1)N1CCC2(CC1)CC(N(Cc1ccc(F)cc1)C1CC1)CCO2 (stereo not given)	?	0	0	0
O=C(c1ccc(Cl)cc1)N1CCC(N2CCCCC2=O)CC1	0	-	-	0
CN1C[C@@H](NC(=O)c2ccc3ccccc3c2)C[C@H]1c1nc(-c2ccc3c(c2)OCO3)no1	?	0	0	0
O=S(=O)(NCCc1noc(-c2ccccc2)n1)c1ccc(Cl)cc1	40µM	?	0	28µM
COc1ccc(-c2cc3c(nc2-c2ccccc2)nc(C(=O)NCCN(C)C)n3C)cn1	?	0	0	79.4µM
